Screening results deposited in PubChem by National Center for Advancing Translational Sciences (NCATS).
This is one part of a sample in which hits are shown more often than they occur.
RECQ1 inh = blocks DNA unwinding by human RECQ1; AID 2549; RECQ1 DNA unwinding, red fluorescence kinetic read; 240,000 compounds, 0.54% hits; Potency, µM (doses to about 57.3 µM), actives largely listed as inhibitors; note: nearly all actives have a fitted effect of over 30% in size
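50 nM RECQ1T1 preincubated 15 min with compound in Tris pH 8.0 buffer with MgCl2, DTT, Tween-20 and 2.5 ug/ml poly(dI-dC); started with 200 nM TAMRA/BHQ-2 forked duplex and 2 mM ATP. Unwinding read as fluorescence (525/598 nm), two reads 2 h apart.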
APEX1 inh = APE1 (human) endonuclease inhibition | P27695 | recombinant APE1, TAMRA/BHQ-2 abasic DNA cleavage fluorescence | Potency, µM (doses to about 65.8 µM), most hits filed as inhibitors | 350,000 compounds, 0.35% hits; note: nearly all actives have a fitted effect of over 55% in size
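Endonuclease cleavage of a quenched abasic-site DNA duplex (50 nM) by APE1 (0.75 nM) was tracked by TAMRA dequenching. Compounds were preincubated with enzyme 15 min at room temperature; data normalized to buffer-only and DMSO wells plus NSC13755 control.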
KDM4E inh = JMJD2E (human) inhibition | 230,000 compounds, 1.6% hits | Potency, µM (series often up to 57.1 µM), usual class: inhibitors | B2RXH2 | AID 2147 | JMJD2E catalytic domain, FDH-coupled NADH fluorescence (FDH is formaldehyde dehydrogenase); note: nearly all actives have a fitted effect of over 50% in size
Target sequence (B2RXH2 1-337 limits assumed): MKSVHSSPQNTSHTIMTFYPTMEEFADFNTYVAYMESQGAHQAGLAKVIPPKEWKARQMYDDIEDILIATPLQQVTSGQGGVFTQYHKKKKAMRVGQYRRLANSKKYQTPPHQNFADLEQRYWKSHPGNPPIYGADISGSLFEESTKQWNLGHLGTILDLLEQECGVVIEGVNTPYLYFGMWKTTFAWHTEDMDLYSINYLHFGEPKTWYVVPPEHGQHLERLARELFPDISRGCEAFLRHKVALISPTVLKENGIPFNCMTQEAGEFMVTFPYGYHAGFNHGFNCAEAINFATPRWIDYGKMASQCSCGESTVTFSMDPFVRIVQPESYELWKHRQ
L3MBTL1 block = blocks human L3MBTL1 | Q9Y468 | AlphaScreen L3MBTL1–H3K9me1 peptide binding | Potency, µM (doses to about 57.1 µM), most hits filed as inhibitors | 230,000 compounds, 0.66% hits | AID 485360; note: nearly all actives have a fitted effect of over 60% in size
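L3MBTL1 (50 nM) pre-complexed 30 min with biotinylated H3(1-15)K9me1 peptide (75 nM), then compounds added for 30 min at room temperature; AlphaScreen streptavidin donor/nickel chelate acceptor beads (10 ug/mL final) read after 30 min dark incubation.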
GCN5L2 inh-1 = GCN5L2 (KAT2A) acetyltransferase inhibition | Q92830 | GCN5L2 HAT assay, ThioGlo1 CoA-SH fluorescence | Potency, µM (top dose mostly 58.9 µM), most hits filed as inhibitors | 390,000 compounds, 0.21% hits | AID 504327
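ThioGlo1-coupled HAT assay: 20nM GCN5L2, 70uM acetyl-CoA, 75uM H3(1-25) peptide, pH 7.5. Fluorescence read at 340/540nm at start and after 20 min at room temperature.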
BLM inh = blocks DNA unwinding by human BLM helicase | 350,000 compounds, 0.2% hits | Potency, µM (doses to about 56.1 µM), most hits filed as inhibitors | P54132 | recombinant BLM DNA unwinding, fluorescence dequenching; note: nearly all actives have a fitted effect of over 35% in size
GCN5L2 inh-2 = human KAT2A HAT inhibition, hit confirmation; GCN5L2 HAT, ThioGlo1 CoA fluorescence, 20 min; shares compounds with GCN5L2 inh-1; Potency, µM, actives largely listed as inhibitors; AID 588347; 140 compounds, 70% hits
Of the large screens only hits and unclear results are named; the others gave an inactive call (follow-up assays come after a bar, where shown). Unless noted, calls come from the whole dose curve; as a rule, active = well fitted curve in the direction sought with a large enough effect; inconclusive = small, poorly fitted or top-dose-only effect, or another doubt; inactive = no such curve, though single readings can be large; an effect the other way counts as inactive or inconclusive.

CC(C)CCN1C(=O)c2ccc(C(=O)Nc3ccc(Br)cc3C(=O)O)cc2C1=O	GCN5L2 inh-1 35µM (no result: RECQ1 inh, KDM4E inh) | GCN5L2 inh-2 20
CCN(CC)c1ccc2cc(NC(=O)CCC(=O)O)c(=O)oc2c1	KDM4E inh inconclusive, GCN5L2 inh-1 20µM | GCN5L2 inh-2 32
CCCC(=O)Nc1cccc(-c2cn3cccnc3n2)c1	KDM4E inh inconclusive (no result: L3MBTL1 block)
C[C@H](O/N=C1/[C@H]2O[C@@H]2[C@@H](O)[C@H]2[C@H]1CCn1c(=O)n(-c3ccccc3)c(=O)n12)c1cn([C@H](CO)Cc2ccccc2)nn1	none (no result: KDM4E inh, L3MBTL1 block, GCN5L2 inh-1)
COc1ccc2cc(-c3cc(C(=O)O)c4ccccc4n3)ccc2c1	KDM4E inh inconclusive, GCN5L2 inh-1 inconclusive | GCN5L2 inh-2 inconclusive
O=C(NCc1n[nH]c(=S)n1-c1cccc(C(F)(F)F)c1)c1ccc(S(=O)(=O)N2CCCCC2)cc1	none (no result: RECQ1 inh, KDM4E inh, L3MBTL1 block)
COc1ccc(-c2nn(-c3ccccc3)cc2/C=N/NC(=O)c2ccc(Br)o2)cc1	RECQ1 inh inconclusive, KDM4E inh inconclusive, L3MBTL1 block 35µM, GCN5L2 inh-1 25µM | GCN5L2 inh-2 9.1
C=CCc1cccc2cc(C(=O)Nc3ccccc3C(=O)O)c(=O)oc12	GCN5L2 inh-1 inconclusive | GCN5L2 inh-2 inconclusive
NCCS(=O)O	none (no result: L3MBTL1 block)
C[C@@H](NC(=O)c1ncn(Cc2ccccc2)c1C(=O)N[C@H](C)c1ccccc1)c1ccccc1	APEX1 inh inconclusive (no result: RECQ1 inh, KDM4E inh, BLM inh)
COc1ccc(CNc2ccnc(-c3cccc(C#N)c3)n2)c(OC)c1	none (no result: KDM4E inh, L3MBTL1 block)
CCCC(=O)Nc1ccc(-c2cn3cccnc3n2)cc1	GCN5L2 inh-1 32µM (no result: RECQ1 inh, KDM4E inh, L3MBTL1 block) | GCN5L2 inh-2 20
CCc1ccccc1N1C(=O)N(C)c2ccccc2S1(=O)=O	none (no result: RECQ1 inh, APEX1 inh, KDM4E inh, L3MBTL1 block)
CC1(OC(=O)c2ccco2)C(=O)C=C2C=C(C3CC3)OC=C2C1=O (centres undefined)	none (no result: L3MBTL1 block, GCN5L2 inh-1)
COc1ccc(OC)c(/C=C/C(=O)Nc2cccc(S(=O)(=O)NC3=NCCCCC3)c2)c1	GCN5L2 inh-1 32µM (no result: RECQ1 inh, KDM4E inh, BLM inh) | GCN5L2 inh-2 32
O=C(O)c1cc(-c2ccc(-c3ccc(F)cc3)o2)nc2ccccc12	GCN5L2 inh-1 inconclusive (no result: RECQ1 inh, KDM4E inh, L3MBTL1 block) | GCN5L2 inh-2 20
c1ccc2sc(SN3CCOCC3)nc2c1	KDM4E inh 13µM, GCN5L2 inh-1 inconclusive | GCN5L2 inh-2 14
O=C(CCN1C(=O)c2ccccc2C1=O)C1=NN[C@@H]2C(=O)N(c3ccc4c(c3)OCCO4)C(=O)[C@H]12	none
Cc1nc(SCC(=O)N2CCCC2=O)nc(C)c1C	none (no result: RECQ1 inh, KDM4E inh, BLM inh)
CC(=O)c1cccc(NC(=O)C2C(c3ccccc3)C2(Cl)Cl)c1 (centres undefined)	none
Cc1ccc(C2=NOC(=O)/C2=C\C=C\c2ccccc2)cc1	KDM4E inh inconclusive, GCN5L2 inh-1 25µM | GCN5L2 inh-2 inconclusive
O=C(c1ccccc1)N1CCCC(C(=O)N2CCN(c3ccccc3)CC2)C1 (centres undefined)	none
CS(=O)(=O)N1CCC2(CCCN(C(c3ccccc3)c3ccccc3)C2)CC1	none (no result: KDM4E inh, L3MBTL1 block)
O=C(O)CCc1nn2cc(-c3ccccc3)nc2[nH]c1=O	KDM4E inh inconclusive, L3MBTL1 block inconclusive, GCN5L2 inh-1 inconclusive | GCN5L2 inh-2 32
Cc1cccc(C)c1-n1cccc1/C=C1\SC(=S)N(c2cccc(C(=O)O)c2)C1=O	GCN5L2 inh-1 32µM (no result: L3MBTL1 block) | GCN5L2 inh-2 20
O=C(NCC1CCCO1)c1cc2nc(-c3ccco3)cc(C(F)(F)Cl)n2n1 (centres undefined)	none (no result: RECQ1 inh, KDM4E inh, L3MBTL1 block)
COc1ccc(Br)cc1CNc1ccc2[nH]c(=O)[nH]c2c1	KDM4E inh inconclusive
N#Cc1c(-c2ccccc2)nc(SCc2cccc(Cl)c2)[nH]c1=O	GCN5L2 inh-1 inconclusive (no result: RECQ1 inh, KDM4E inh, L3MBTL1 block) | GCN5L2 inh-2 18
C/C(CCC(=O)OC[C@@H]1O[C@H](C#Cc2ccccc2)C=C[C@@H]1Oc1ccc(C)cc1)=N/O[C@@H](C)c1cc(-c2c(C)cc(C)cc2C)no1	none (no result: KDM4E inh, L3MBTL1 block, GCN5L2 inh-1)
COc1ccc(-c2nnc(NC(=O)c3ccc(S(=O)(=O)N4CCc5ccccc5C4)cc3)o2)cc1	none
